According to PMC4336329 (PLoS ONE, 2015):
The whole screen tested about 310,000 compounds, of which about 14,000 (4.5%) showed an effect of 50% or more. Effects have a minus sign here. The entries come from a sample that favours strong results as a whole.

molecular target: human ether-à-go-go-related gene (hERG) potassium channel (human, UniProt Q12809); assay: primary screen, population patch clamp on CHO cells stably expressing hERG; higher = less effect of the substance
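Also: peak tail current of the secondary pulse compared with the same well before compound.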

Chain of human ether-à-go-go-related gene (hERG) potassium channel (Q12809 whole entry, looked up): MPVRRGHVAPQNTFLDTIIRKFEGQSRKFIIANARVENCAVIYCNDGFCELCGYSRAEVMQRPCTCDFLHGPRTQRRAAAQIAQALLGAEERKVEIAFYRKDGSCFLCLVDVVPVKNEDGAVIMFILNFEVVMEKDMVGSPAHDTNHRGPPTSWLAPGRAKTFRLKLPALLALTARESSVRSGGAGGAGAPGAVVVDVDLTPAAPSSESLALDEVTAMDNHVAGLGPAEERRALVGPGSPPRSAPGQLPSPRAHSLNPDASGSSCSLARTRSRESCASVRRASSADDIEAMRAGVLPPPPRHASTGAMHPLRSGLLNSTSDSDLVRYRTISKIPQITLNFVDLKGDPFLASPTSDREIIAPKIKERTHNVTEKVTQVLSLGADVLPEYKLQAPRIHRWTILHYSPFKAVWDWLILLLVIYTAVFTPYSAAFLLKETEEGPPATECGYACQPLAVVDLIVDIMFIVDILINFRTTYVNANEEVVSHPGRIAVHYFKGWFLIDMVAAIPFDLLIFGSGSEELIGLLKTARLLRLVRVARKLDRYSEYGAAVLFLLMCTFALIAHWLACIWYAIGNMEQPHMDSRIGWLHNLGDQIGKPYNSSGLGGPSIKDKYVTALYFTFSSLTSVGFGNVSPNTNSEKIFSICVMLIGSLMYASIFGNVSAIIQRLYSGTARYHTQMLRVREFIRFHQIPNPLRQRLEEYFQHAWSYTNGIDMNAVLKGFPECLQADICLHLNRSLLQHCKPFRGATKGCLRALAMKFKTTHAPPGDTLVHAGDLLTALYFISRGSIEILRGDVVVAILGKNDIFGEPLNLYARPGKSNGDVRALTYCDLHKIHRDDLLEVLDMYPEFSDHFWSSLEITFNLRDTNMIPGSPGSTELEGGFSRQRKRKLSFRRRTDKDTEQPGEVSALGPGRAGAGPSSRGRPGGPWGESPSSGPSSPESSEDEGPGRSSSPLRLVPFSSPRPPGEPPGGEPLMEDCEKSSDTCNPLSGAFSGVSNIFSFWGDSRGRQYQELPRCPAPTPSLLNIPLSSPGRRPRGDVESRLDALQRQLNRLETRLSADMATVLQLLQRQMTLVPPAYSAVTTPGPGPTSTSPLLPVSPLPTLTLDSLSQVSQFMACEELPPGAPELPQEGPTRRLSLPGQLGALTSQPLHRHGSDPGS

Compound | hERG current change (%, negative = inhibition) at 10uM
CCC(C)C(NC=C1C(=O)OC(C)(C)OC1=O)C(=O)O (stereo not shown) | -4.97%
Cc1ccc(Cn2c(=N)c(C(=O)NCCN3CCOCC3)cc3c(=O)n4ccccc4nc32)cc1 | -63.2%
CCCN(CC(=O)Nc1ccccc1C)C(=O)CCl | -0.969%
Cc1ccc(NC(=O)Cn2nc(C(=O)Nc3ccc(C)cc3)ccc2=O)cc1 | 10.8%
CC(=O)Nc1cccc(OCc2cnc(Cl)s2)c1 | 11.4%
CC(C)(C)NC(=O)COc1coc(CN2CCN(C(=O)c3ccco3)CC2)cc1=O | 20.1%
CCCCOc1ccc(NC(=O)C(=O)NCCC2=CCCCC2)cc1 | 2.25%
Cc1ccc(CN2CCN(CCCc3ccccc3)CC2CCO)cc1 (stereo not shown) | -76.4%
CCN1CCN(S(=O)(=O)c2ccc(Cl)c(C(=O)N(C)Cc3cccc(Cl)c3Cl)c2)CC1 | -61.3%
Cn1c(C(=O)N[C@@H](Cc2ccccc2)C(=O)NCCC(=O)O)cc2cc(Cl)ccc21 | 0.651%
CCc1cccc(OCCCCN(CC)CC)c1 | -37.9%
COc1cccc(NC(=S)N(CCCN2CCN(C)CC2)Cc2ccco2)c1 | -36.2%
O=C(CSc1nnc2n1CCCN2)c1ccc([N+](=O)[O-])cc1 | -49.8%
CN(C)c1ccc(C=Nc2cnn(C)c2C(N)=O)cc1 | 0.759%
Cc1c(NC(=S)Nc2ccccc2C(F)(F)F)cccc1[N+](=O)[O-] | 8.27%
Cc1cccc(N(CC(O)CN2CCOCC2)S(=O)(=O)c2ccccc2)c1 (stereo not shown) | -1.7%
O=C(/C=C/c1ccc(Cl)cc1)N(Cc1cccs1)C1CCS(=O)(=O)C1 (stereo not shown) | -72.8%
COc1cc(O)c(C(CCN2CCCCC2)c2ccc3c(c2)OCO3)c(OC)c1 (stereo not shown) | -78.3%
Cc1ccc(/C=N/n2c(C)nc3ccccc3c2=O)o1 | 10.9%
Cc1ccc(-c2nnc(SCC(=O)Nc3nc4c(s3)CCCC4)n2C)cc1 | 6.99%
O=C(c1sc2ccccc2c1Cl)N1CCN(c2ccccc2F)CC1 | -1.51%
CCCn1c(SCc2nc(-c3cccs3)no2)nnc1-c1ccncc1 | -4.13%

Compound | hERG current change (%, negative = inhibition) at 10uM
CCOc1cc(CNc2ncn[nH]2)ccc1OCC(=O)NC(C)(C)C | 5.22%
O=C(NC1CCCC1)C(c1ccncc1)N(C(=O)c1csnn1)c1ccc(Cl)cc1 (stereo not shown) | -10.4%
OCCCC1CCCCN1Cc1nc(Cc2ccccc2Cl)no1 (stereo not shown) | -78.9%
COc1ccc(CCNC(=O)c2nnc(CS(=O)(=O)c3ccccc3)o2)cc1OC | -6.44%
O=C(NCc1ccccc1)c1ccc(Oc2ccc(C(=O)NCc3ccccc3)cc2)cc1 | -3.44%
COc1ccc(OCC(=O)N/N=C(\C)CC(=O)Nc2ccc(OC)cc2[N+](=O)[O-])cc1 | -93.8%
CCCCN(C(=O)c1cccc(S(=O)(=O)N2CCCC2)c1)c1c(N)n(CCC)c(=O)[nH]c1=O | 4.89%
COCCCn1c(SCC(=O)Nc2ccc3c(c2)OCCO3)nnc1-c1ccoc1C | -5.98%
O=C(NCC(=O)N1CCCC1C(=O)O)OC1CCCCC1 (stereo not shown) | -6.8%
COc1ccc(-n2c(-c3ccc(Cl)cc3)c[n+]3c2CCCCC3)cc1.[Br-] | -29.8%
COc1ccc2[nH]c3c(c2c1)CCN1C(=O)N([C@@H](C)C(=O)NCC2CCCO2)C(=O)[C@]31C (stereo partly shown) | -6.78%
COc1ccc(/C=N/N=C/c2ccc(OC)cc2)cc1 | 14%
COc1cnc(-c2ccccn2)nc1NC(C)C | 7.65%
CC(C)=CCOc1c2occc2cc2ccc(=O)oc12 | -17.9%
CCOC(=O)C1CCCN(C2CC(=O)N(c3ccc(C(C)C)cc3)C2=O)C1 (stereo not shown) | -10%
Cc1cc(C(=O)OCn2nnc3ccccc3c2=O)c(C)o1 | -6.92%
O=C(NCC1CCCCC1)c1cc(S(=O)(=O)N2CCCCC2)ccc1N1CCOCC1 | -7.89%
O=C(CCS(=O)(=O)Cc1ccccc1)N1CCN(c2ccc([N+](=O)[O-])cc2)CC1 | -81.6%
COc1ccc(-c2csc(N3CCN(S(=O)(=O)c4ccc5c(c4)NC(=O)CO5)CC3)n2)cc1 | 17.2%
CCOc1ccc(N2CC(C(=O)NCc3ccc(F)cc3)CC2=O)cc1 (stereo not shown) | -27.3%
CCOc1cc(CNCc2ccccn2)cc(Cl)c1OC.Cl | 29.6%
